From PubChem BioAssay (NCI)
Values joined by “and” are separate entries in the source; they are usually repeats but may differ in a detail not shown here. Equal entries are not always repeated. About 79,000 compounds went through this panel and 15% of them were active in at least one assay; those are over-represented in the sample as a whole. No stated cut-off is given here; in the data, active means growth inhibition above about 70%; inactive means the rest.

Tests used:
[1] = NCI Yeast Anticancer Drug Screen. Data for the rad50 strain (AID 155);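 further: 0% = growth of vehicle-only cultures of the same strain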; settings: S. cerevisiae rad50 strain growth inhibition, hits give high values; at 50.0 µM unless noted
In short: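 A DNA repair-deficient yeast mutant serves as the test organism; compound-induced growth inhibition is calculated against vehicle-treated cells.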

[2] = NCI Yeast Anticancer Drug Screen. Data for the mec2-1 strain (AID 157); settings: S. cerevisiae mec2-1 strain, hits give high values; at 50.0 µM unless noted
In short: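 Readout is yeast growth inhibition, normalised to vehicle-treated controls, in the mec2-1 strain exposed to compound.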

[3] = NCI Yeast Anticancer Drug Screen. Data for the sgs1 mgt1 strain (AID 161);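 further: 0% = growth of cultures given vehicle only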; settings: S. cerevisiae sgs1 mgt1 strain, hits give high values; at 50.0 µM unless noted
In short: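 Growth of a repair-deficient yeast mutant was monitored after compound treatment and expressed as inhibition relative to vehicle-treated cultures.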

[4] = NCI Yeast Anticancer Drug Screen. Data for the cln2 rad14 strain (AID 165);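 further: 0% = growth equal to vehicle treated cultures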; settings: S. cerevisiae cln2 rad14 strain, hits give high values; at 50.0 µM unless noted
In short: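 Relative to vehicle controls, growth inhibition of compound-treated cln2 rad14 yeast was recorded.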

[5] = NCI Yeast Anticancer Drug Screen. Data for the bub3 strain (AID 167); settings: S. cerevisiae bub3 mutant strain, hits give high values; at 50.0 µM unless noted
In short: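 Inhibition values come from growth of compound-treated mutant yeast normalised to vehicle-treated controls.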

[6] = NCI Yeast Anticancer Drug Screen. Data for the mlh1 rad18 strain (AID 175); settings: S. cerevisiae mlh1 rad18 strain growth inhibition, hits give high values; at 50.0 µM unless noted
In short: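 Test agents were incubated with a yeast strain of defined genotype (DNA damage repair defect). Inhibition of growth was derived by comparison with vehicle-exposed cultures.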

Measured: growth inhibition

Cc1ccc(S(=O)(=O)Nc2ccc([N+](=O)[O-])cc2-c2ccccc2)cc1
inactive: [1] -0.25% | [2] -9.2% | [3] 0.2% | [4] -1.15% | [5] 5.15% | [6] 4.2%

CO[C@H]1C[C@H](n2cc(C)c(=O)[nH]c2=O)O[C@@H]1CO
inactive: [1] -6.55% | [2] -9.75% | [3] -39.9% | [4] -10.7% | [5] -9.3% | [6] -25.8%

c1ccc(N=C(Nc2ccccn2)Nc2ccccn2)nc1
inactive: [1] 5.15% | [2] -7.2% | [3] 1.1% | [4] -34% | [5] -14.7% | [6] -25.1%

Cc1n[nH]c(=O)n1/N=C/c1ccncc1
inactive: [1] 8.45% | [2] 6.95% | [3] -6% | [4] -17% | [5] -4.35% | [6] 7%

[N-]=[N+]=CC(=O)C1OC12C1CC3CC(C1)CC2C3 (centres undefined)
inactive: [1] -9.2% | [2] -5.85% | [3] 2.45% | [4] -6.25% | [5] 5.2% | [6] 4.55%

C[N+]1(Cc2csc(-c3ccc(Cl)cc3)n2)CCOCC1
inactive: [1] 3.15% | [2] -25.6% | [3] 10.5% | [4] 9.35% | [5] 0.7% | [6] 4.2%

CCN(CC)CCCC(C)Nc1ncnc2ccccc12 (centres undefined)
inactive: [1] 2.2% | [2] 8.95% | [3] 23.1% | [4] 15.6% | [5] -7.3% | [6] -2.25%

CCc1cccc(CC)c1N1C(=O)CC(Sc2ccccc2N)C1=O (centres undefined)
inactive: [1] -18.1% | [2] -16.3% | [3] -14.8% | [4] -0.85% | [5] -9.5% | [6] -25.8%

CCC1([N+](C)(C)C)CSC1C (centres undefined)
inactive: [1] 5.15% | [2] 2.9% | [3] 4.35% | [4] -26.6% | [5] -8.65% | [6] -0.95%

Nc1ncnc2c1nc(Cl)n2C1OC2COP(=O)(O)OC2C1O (centres undefined)
inactive: [1] -15.9% and -13.3% | [2] -8.05% and 3.45% | [3] -20.7% and -0.55% | [4] -9.25% and -40.8% | [5] -27.1% and -41.8% | [6] -13.8% and -10.6%

CC(=O)Nc1ccc(NCC(=O)Nn2cnc3ccc(S(=O)(=O)Nc4ccc(NC(C)=O)cc4)cc3c2=O)cc1
inactive: [1] 5.55% | [2] -18.1% | [3] 16.6% | [4] 20.9% | [5] -0.6% | [6] 6.95%

Cc1ccc(S(=O)(=O)n2cc(C#N)c(C#N)c2)cc1
inactive: [1] -10.8% | [2] 2.25% | [3] 10.8% | [4] -28.6% | [5] 16.3% | [6] 7.15%

NC(CSCCB(O)O)C(=O)O (centres undefined)
inactive: [1] -11.7% | [2] -15.2% | [3] -6.5% | [4] -14.6% | [5] -5% | [6] -20.4%

O=C(NC1c2ccccc2Oc2ccccc21)OCCI
inactive: [1] 36.1% | [2] 6.05% | [3] 37.6% | [4] 13.3% | [5] -14% | [6] 19.8%

CCOc1ccc(OCC)c(NC=O)c1
inactive: [1] -9% | [2] -20.1% | [3] -6.75% | [4] 8.4% | [5] -11.8% | [6] 2.95%

OCCNc1cccc2ccccc12
inactive: [1] 31.6% | [2] -4.15% | [3] 35.2% | [4] 18.9% | [5] 8.8% | [6] 37.4%

CNc1nc(=O)[nH]c(C)c1[N+](=O)[O-]
inactive: [1] 19.9% | [2] 4.45% | [3] -6.9% | [4] -60.8% | [5] -4% | [6] 12.6%

CC(C)(CO)C(O)C(=O)NN (centres undefined)
inactive: [1] -2.8% | [2] 2.95% | [3] 8.6% | [4] -6.25% | [5] -3.9% | [6] 3.25%

O=C(O)CCC(=O)N1c2ccccc2CC1c1c[nH]c2ccccc12 (centres undefined)
inactive: [1] -8.45% | [2] -13.9% | [3] -6.55% | [4] 18.6% | [5] 2% | [6] 5.6%

Nc1nc(N)c(CCCCc2ccccc2)c(Cc2ccccc2)n1
inactive: [1] -10.2% | [2] -10.5% | [3] -2% | [4] -40% | [5] 3.7% | [6] -7.4%

O=C1CN(Cc2ccc3c(c2)OCO3)NO1
inactive: [1] 15.3% | [2] -1.25% | [3] -17.4% | [4] -4.5% | [5] -9.35% | [6] -26.5%

COc1cc(OC)c(-c2cc(=O)c3c(OC)c(OC)c(OC)c(OC)c3o2)cc1OC
inactive: [1] -2.95% | [2] -3.8% | [3] -2.8% | [4] -44% | [5] 36.2% | [6] -21.1%

Cn1c(=O)c2[nH]c(Nc3cccc(Cl)c3)nc2n(C)c1=O
inactive: [1] -26.3% | [2] 8.75% | [3] -18.8% | [4] -13.2% | [5] -1.85% | [6] 17.1%

COc1ccc(C(CC(=O)C(C)(C)CN2CCCCC2)SCCS(=O)(=O)O)cc1 (centres undefined)
inactive: [1] -2.75% | [2] -4.9% | [3] -3.15% | [4] 2.85% | [5] -1.6% | [6] 4.15%

O=C(/C=C/c1ccc(O)c(O)c1)OC1CC(O)(C(=O)O)CC(O)C1O (centres undefined) (tested in a mixture with another compound)
inactive: [1] -26.6% | [2] -13.9% | [3] -9.35% | [4] -17.1% | [5] 4% | [6] -12.3%

CC(Br)C(=O)NC(CC(N)=O)C(=O)O (centres undefined)
inactive: [1] 1.8% and -8.25% | [2] -15.6% and -16.1% | [3] -9.15% | [4] 4.2% | [5] -14.7% | [6] 23% and -17.1%

CCOC(OCC)c1ccc(OC)c(OC)c1
inactive: [1] 13.5% | [2] -5.3% | [3] 8.95% | [4] -0.1% | [5] 3.45% | [6] 9.6%

O=C(O)CC(O)(c1ccccc1)c1ccccc1
inactive: [1] 0.05% | [2] -1.7% | [3] -5.05% | [4] -7.9% | [5] 1.4% | [6] 0%

CC1SCc2nc3ccccc3n21 (centres undefined)
inactive: [1] 2.25% | [2] -10.8% | [3] 27.9% | [4] 12.1% | [5] 5.7% | [6] -35.5%

NC(=O)C(=CN1C(=O)CC(=O)NC1=S)C(N)=O
inactive: [1] -29.8% | [2] -34% | [3] -11.6% | [4] -13.8% | [5] -26.6% | [6] 13.5%

Nc1ncnc2c1ncn2C1OC(COP(=O)(O)O)C(O)C1O (centres undefined)
inactive: [1] -9.65% and -9.3% | [2] 1.65% and -12.6% | [3] 15.6% and -9.1% | [4] 2.95% and 9.25% | [5] 0.85% and -17.9% | [6] -9% and -13.2%

CCCCCCCCCCCCCCCC(=O)c1ccccc1
inactive: [1] 33.2% | [2] 27.2% | [3] 28.4% | [4] 52.6% | [5] 21.1% | [6] 42.5%

O=C(CCS(=O)(=O)CCC(=O)c1ccccc1)c1ccccc1
inactive: [1] -12.3% | [2] 11.8% | [3] 2.25% | [4] -6.35% | [5] -4.4% | [6] 3.1%

COc1cc(C(CC(=O)O)C(=O)O)c([N+](=O)[O-])cc1OC (centres undefined)
inactive: [1] -23.2% | [2] 1.1% | [3] 2.2% | [4] 0% | [5] 24.5% | [6] 7.4%

COc1cc(N=C=S)ccc1NC(=O)c1cc(Br)cc(Br)c1O
inactive: [1] 55.9% | [2] 39.4% | [3] 46.6% | [4] 31.2% | [5] 1.15% | [6] 45%

O=C(CCc1ccccc1)On1nnc2ccccc2c1=O
inactive: [1] -19.1% | [2] -14.2% | [3] -29.8% | [4] 9.9% | [5] -14.6% | [6] -29.1%

O=C(Cc1nc2ccc(C(=O)c3ccccc3)cc2[nH]c1=O)C(=O)Nc1ccc(C(F)(F)F)cc1[N+](=O)[O-]
inactive: [1] 8.45% | [2] 14.7% | [3] -3.9% | [4] -6.25% | [5] -12.1% | [6] 18.1%

COc1ccc(C2NC3=C(CCCC3)N2)cc1
inactive: [1] 26.4% | [2] 4.45% | [3] -13.9% | [4] 8.3% | [5] -3.9% | [6] 32.9%

CCC1CC2CC(c3cc4c(cc3OC)N(C)C3C(O)(C(=O)OC)C(OC(C)=O)C5(CC)C=CCN6CCC43C65)c3[nH]c4ccccc4c3CCN(C1)C2 (centres undefined)
inactive: [1] 17.9% | [2] 14.3% | [3] 28.9% | [4] 2% | [5] 8.65% | [6] 43.4%
